Bioassay records (PubChem)
Only some compounds are listed: those with a hit (about 1.8% of all), similar ones and a draw of the others.
GLP1R inv ag – qHTS of GLP-1 Receptor Inverse Agonists (Inhibition Mode); Glucagon-like peptide 1 receptor (Homo sapiens), P43220; HEK293 GLP-1R CRE-luciferase, luminescence, 24 h; GLP-1R form is constitutively active; Potency, µM (highest dose often 38.3 µM), for the others: at the highest dose activity change, negative = inhibition, actives largely listed as inhibitors; 1.6% of 410,000 active; AID 624417, 2012; note: potency is the fitted concentration of half-maximal effect; % is set by controls: 0 for no effect and ±100 for the full control effect; nearly all actives have a fitted effect of over 55% in size
Target sequence (P43220 whole entry, looked up): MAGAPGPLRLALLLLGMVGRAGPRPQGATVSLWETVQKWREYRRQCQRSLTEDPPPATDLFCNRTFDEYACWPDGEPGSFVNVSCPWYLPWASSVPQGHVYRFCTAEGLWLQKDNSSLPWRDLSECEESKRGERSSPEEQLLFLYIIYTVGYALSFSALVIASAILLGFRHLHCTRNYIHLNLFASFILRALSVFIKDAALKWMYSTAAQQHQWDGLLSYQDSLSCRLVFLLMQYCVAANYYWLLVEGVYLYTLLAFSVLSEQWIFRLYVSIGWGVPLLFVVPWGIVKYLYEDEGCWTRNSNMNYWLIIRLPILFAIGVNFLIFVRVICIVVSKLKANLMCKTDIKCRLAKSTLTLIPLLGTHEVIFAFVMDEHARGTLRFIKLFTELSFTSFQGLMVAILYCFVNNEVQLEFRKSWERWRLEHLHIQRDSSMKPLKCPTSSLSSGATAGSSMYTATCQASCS
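Seeding at 200 cells/uL, 12 h culture, 24 hr compound treatment, then luciferase reagent and a luminescence read; cells are HEK293 stably expressing a constitutively active GLP-1R plus cAMP-responsive luciferase.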
TSHR antag – Antagonists of the Thyroid Stimulating Hormone Receptor: HTS campaign. Thyrotropin receptor (Homo sapiens), P16473. TSHR-expressing cells, TSH-stimulated cAMP HTRF, 2 h; stronger effect = lower value. activity change, negative = inhibition, % at 11.5 µM. 0.2% of 330,000 active. AID 504810, 2011;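 active = activity change below a set negative limit, meaning inhibition stronger than a set level, cut at about -70% in these data; inconclusive = activity change between two set negative limits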; note: % is set by controls: 0 for no effect and ±100 for the full control effect
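Read-out is FRET at 665 nm (cryptate excitation 337 nm) from a cryptate-tagged anti-cAMP antibody, competed by cell cAMP against cAMP-d2. Compounds are tested on freshly harvested TSHR cells challenged with 4nM TSH (EC80) for 2 hours at 37 deg C.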
GLP1R cytotox – qHTS of GLP-1 Receptor Inverse Agonists: Cytotox Screen. Potency, µM (top dose mostly 38.3 µM), for inactives: at the highest dose activity change, negative = inhibition, hits mostly inhibitors. AID 624418, 2012. 0.13% of 410,000 active. HEK293 cAMP-luciferase reporter cells, luminescence, 24 h;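 note: loss of luciferase light is scored as toxicity; potency is the fitted concentration of half-maximal effect; % is set by controls: 0 for no effect and ±100 for the full control effect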
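Step one: seed cells (200 cells/uL, DMEM with 10% Nu serum, 1% pen-strep). Step two: 12-hour incubation at 37 deg C. Step three: pin 23 nL compound, incubate 24 hr. Step four: add luciferase reagent, read luminescence 12 min later.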
GLP1R ag – qHTS of GLP-1 Receptor Agonists. Potency, µM (top dose mostly 45.6 µM), for the others: top-dose activation, hits mostly activators. 0.007% of 380,000 active. Glucagon-like peptide 1 receptor (Homo sapiens), P43220. HEK293 GLP-1R CRE-luciferase, luminescence, 4-6 h; cells express a hypersensitive GLP-1R form; note: potency is the fitted concentration of half-maximal effect; % of control where 0% means no effect
PTHR1 agonist – qHTS for PTHR1 Agonists: Primary Screen. 0.075% of 410,000 active. Potency, µM (doses to about 115 µM), for the others: at the top dose activation, most hits filed as activators. HEK293 GP2 PTHR1 cells, GloSensor cAMP luminescence, 1 h; note: potency is the fitted concentration of half-maximal effect; nearly all actives have a fitted effect of over 55% in size
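HEK-293-derived GP2 cells expressing PTHR1 and a GloSensor cAMP reporter, 3,000/well, plated overnight, given luciferin plus IBMX (each 0.5 mM as added) for 1 h at 37 °C, then compound for 1 h at 37 °C. Luminescence was read after 15 min at room temperature.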
An asterisk follows results filed as active; [ ] = dose if it differs, or a comment. Unless noted, calls come from the whole dose curve; as a rule, active = well fitted curve in the direction sought with a large enough effect; inconclusive = small, poorly fitted or top-dose-only effect, or another doubt; inactive = no such curve, though single readings can be large; an effect the other way counts as inactive or inconclusive.

For CCN(CC)c1ccc(C=C2SC(=S)NC2=O)cc1 the results were GLP1R inv ag 9.1%, GLP1R cytotox -13.4%, GLP1R ag 0.0% and PTHR1 agonist -26.1%.
`COc1ccc(C(=O)NC(C)C2CC3CCC2C3)c(OC)c1` (centres undefined) gave GLP1R inv ag 10µM*, TSHR antag -10.8, GLP1R cytotox 3.2%, GLP1R ag -1.5% and PTHR1 agonist inactive.
Screening Cc1ccccc1C(=O)Nc1ccnn1C1CCN(Cc2c(C)n(C)c3ccccc23)CC1 returned GLP1R inv ag 11.2µM*, TSHR antag 9.0, GLP1R cytotox -20.6%, GLP1R ag 13.0% and PTHR1 agonist inactive.
For O=S1(=O)c2ccc(Br)cc2N2CCC[C@H]2CN1Cc1ccccc1 the results were GLP1R inv ag 3.98µM*, TSHR antag -19.4, GLP1R cytotox inconclusive, GLP1R ag 12.8% and PTHR1 agonist inactive.
For O=C(CSc1cccc[n+]1[O-])c1cc(Cl)ccc1Cl the results were GLP1R inv ag inconclusive, TSHR antag -1.0, GLP1R cytotox 0.891µM*, GLP1R ag 7.1% and PTHR1 agonist inactive.
For O=C1c2ccccc2S(=O)(=O)N1Cc1nc2ccccc2s1 the results were GLP1R inv ag 3.98µM*, TSHR antag -15.5, GLP1R cytotox -6.9%, GLP1R ag -20.5% and PTHR1 agonist -5.5%[57.5 µM].
For Cc1onc(-c2ccccc2)c1C(=O)Nc1cccc(OC(C)C)c1 the results were GLP1R inv ag 11.2µM*, TSHR antag -17.9, GLP1R cytotox -8.0%, GLP1R ag -4.0% and PTHR1 agonist -11.3%[57.5 µM].
For CC1CCCC(C)N1C(=O)Cn1cc(/C=C2/C(=O)Nc3ccccc32)c2ccccc21 (centres undefined) the results were GLP1R inv ag 5.62µM*, TSHR antag 36.0, GLP1R cytotox inconclusive, GLP1R ag 0.2% and PTHR1 agonist -14.4%[57.5 µM].
Screening COc1ccc(CN2CCC(N(CCc3ccccc3)Cc3ccccc3)CC2)c(OC)c1 returned GLP1R inv ag 3.16µM*, TSHR antag 6.0, GLP1R cytotox inconclusive, GLP1R ag 3.9% and PTHR1 agonist -55.8%.
Screening O=C(c1ccc(Cl)c(Cl)c1)N1CCC(=O)N(C(COCc2cccc(Cl)c2)Cc2ccccc2)CC1 (centres undefined) returned GLP1R inv ag 3.98µM*, TSHR antag -7.1, GLP1R cytotox -17.4%, GLP1R ag -5.0% and PTHR1 agonist -12.0%.
`CCCCCCN1C2=NCCN2c2ccccc21` gave GLP1R inv ag -24.7%, TSHR antag -4.4, GLP1R cytotox -17.6%, GLP1R ag 2.8% and PTHR1 agonist inactive.
`O=C(CN1CCCCC1)N1c2ccccc2Oc2ccccc21` gave GLP1R inv ag inconclusive, TSHR antag 3.6, GLP1R cytotox -7.4%, GLP1R ag 7.7% and PTHR1 agonist inactive.
`Cc1ccc(-c2ccc(/C=N/N=C3/NC(=O)C(CC(=O)O)S3)o2)c([N+](=O)[O-])c1` (centres undefined) gave GLP1R inv ag -6.0%, TSHR antag -72.0*, GLP1R cytotox -15.2%, GLP1R ag -9.1% and PTHR1 agonist inactive.
For CCc1ccc2oc(C(=O)N(Cc3cccc(Cl)c3)Cc3ccco3)c(C)c2c1 the results were GLP1R inv ag 8.91µM*, GLP1R cytotox 13.0% and PTHR1 agonist inactive.
Screening O=C(NCCC1=CCCCC1)C1COc2ccccc2O1 (centres undefined) returned GLP1R inv ag 8.91µM*, TSHR antag -4.1, GLP1R cytotox 13.0%, GLP1R ag 0.3% and PTHR1 agonist -16.0%[57.5 µM].
Screening Cc1ccc(S(=O)(=O)N2CCCCC2)cc1NC(=O)CCCOc1ccccc1 returned GLP1R inv ag 5.62µM*, TSHR antag 1.9, GLP1R cytotox -6.3%, GLP1R ag 7.9% and PTHR1 agonist -8.7%.
For CCCCn1cnc2c(SCc3ccccc3Cl)nc(N)nc21 the results were GLP1R inv ag 10µM*, GLP1R cytotox -11.3%, GLP1R ag 34.0% and PTHR1 agonist inactive.
CC(NC(=O)CSCc1ccc(Br)cc1)c1ccccc1 (centres undefined) was read as GLP1R inv ag 7.08µM*, TSHR antag -18.0, GLP1R cytotox 1.3%, GLP1R ag 14.4% and PTHR1 agonist -44.4%.
For Cc1ccccc1OCC(O)CN1CCCCC1 (centres undefined) the results were GLP1R inv ag 12.1%, TSHR antag -0.2, GLP1R cytotox inconclusive, GLP1R ag -5.1% and PTHR1 agonist -12.6%.
For Cc1cc(C(=O)COC(=O)C2=COCCO2)c(C)n1-c1cccc(F)c1 the results were GLP1R inv ag 10µM*, TSHR antag -7.3, GLP1R cytotox 2.4%, GLP1R ag 4.3% and PTHR1 agonist -11.0%.
CC(C)(C)OC(=O)N(CCc1ccccc1)Cc1ccccc1OCc1cccc(NC(=O)C2CC2)c1 was read as GLP1R inv ag inconclusive, GLP1R cytotox -3.0%, GLP1R ag 0.1% and PTHR1 agonist -11.8%.
`CCCCCCCN1C2=NCCCN2c2ccccc21` gave GLP1R inv ag 10µM*, TSHR antag 11.9, GLP1R cytotox -27.7%, GLP1R ag 4.8% and PTHR1 agonist -5.8%.
COc1ccc(NC(=O)C2CCCN(S(=O)(=O)c3cccs3)C2)cc1OC (centres undefined) was read as GLP1R inv ag -6.1%, TSHR antag -8.2, GLP1R cytotox -5.0%, GLP1R ag 2.7% and PTHR1 agonist inconclusive.
`Cc1ccccc1OCC(=O)N1N=C(C(F)(F)F)CC1(O)C(C)(C)C` (centres undefined) gave GLP1R inv ag 8.91µM*, TSHR antag 24.8, GLP1R cytotox inconclusive, GLP1R ag -19.1% and PTHR1 agonist inactive.
For COc1ccc(N2CCN(C(=O)CCn3cnc4onc(-c5ccc(F)cc5)c4c3=O)CC2)cc1 the results were GLP1R inv ag inconclusive, GLP1R cytotox -13.4% and PTHR1 agonist -32.8%.
`C[C@@]12C(=O)N(c3ccc(F)cc3)C(=O)N1[C@@H]1c3ccccc3OC[C@@H]1[C@H]2c1ccccc1` gave GLP1R inv ag 10µM*, TSHR antag -9.9, GLP1R cytotox -6.5%, GLP1R ag -0.2% and PTHR1 agonist 13.7%.
